Screening results: PubChem BioAssay, National Center for Advancing Translational Sciences (NCATS)
An excerpt weighted towards active compounds, which were near 21% of everything screened.
Shiga toxin inh: blocks Shiga toxin action in Vero cells; 290,000 tested, 9.2% active; AID 2315; Vero cells, Shiga toxin protein synthesis inhibition reporter; inhibition, % at 38.7 µM; in the data active means inhibition mostly above about 28%, no sharp cut-off; inactive means mostly below about 43%; further: 0% is about no effect
Pf growth 48h: P. falciparum growth inhibition at 48 hours (one generation); 310,000 tested, 5.9% active; Potency, µM (doses to about 28.7 µM), for inactives: at the highest dose activity change, negative = inhibition, most hits filed as inhibitors; AID 504832; P. falciparum luciferase growth in erythrocytes, 48 h; further: potency means the concentration at half of the fitted maximal effect; on the % scale 0 is the no-effect control and ±100 the full control effect
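Luciferase-expressing P. falciparum in infected erythrocytes (2% hematocrit, 0.1% parasitemia final) in RPMI 1640/0.5% Albumax were exposed to compound for 48 hours at 37 C, 5% CO2; growth read as luminescence.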
NS1 inh: inhibitors of influenza NS1 protein function | Potency, µM (highest dose often 46.1 µM), for the others: at the highest dose activity, positive = more growth | 270,000 tested, 0.4% active | AID 2326; calls by dose curve; further: potency means the concentration at half of the fitted maximal effect; actives are rising curves; nearly all actives have a fitted effect of over 50% in size
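In this qHTS, NS1 from influenza A is expressed in budding yeast, where it slows growth. Cells are switched from glucose to 2% galactose medium (pH 6.0, -URA), treated with compound, and growth recovery is read at OD600.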
Pf growth 96h: P. falciparum growth inhibition at 96 hour, primary screen for plastid delayed-death inhibitors; P. falciparum luciferase reporter growth, 96 h; Potency, µM (doses to about 28.7 µM), without a hit: at the top dose activity change, negative = inhibition, usual class: inhibitors; 320,000 tested, 6.9% active; further: potency means the concentration at half of the fitted maximal effect; on the % scale 0 is the no-effect control and ±100 the full control effect
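Erythrocytes infected with luciferase-expressing P. falciparum were dispensed at 2% hematocrit and 0.05% parasitemia (final), then incubated with compounds 96 hours at 37 C in 5% CO2. Luminescence after detection reagent addition reported growth.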
FBPA Giardia inh: blocks Giardia fructose-bisphosphate aldolase activity | purified Giardia FBPA | 290,000 tested, 0.71% active | A8B2U2 | AID 2451 | Potency, µM (highest dose often 59.6 µM), inactives show at the highest dose activity, negative = inhibition, most hits filed as inhibitors; further: potency means the concentration at half of the fitted maximal effect; on the % scale 0 is the no-effect control and ±100 the full control effect; nearly all actives have a fitted effect of over 55% in size
Target sequence (A8B2U2 whole entry, looked up): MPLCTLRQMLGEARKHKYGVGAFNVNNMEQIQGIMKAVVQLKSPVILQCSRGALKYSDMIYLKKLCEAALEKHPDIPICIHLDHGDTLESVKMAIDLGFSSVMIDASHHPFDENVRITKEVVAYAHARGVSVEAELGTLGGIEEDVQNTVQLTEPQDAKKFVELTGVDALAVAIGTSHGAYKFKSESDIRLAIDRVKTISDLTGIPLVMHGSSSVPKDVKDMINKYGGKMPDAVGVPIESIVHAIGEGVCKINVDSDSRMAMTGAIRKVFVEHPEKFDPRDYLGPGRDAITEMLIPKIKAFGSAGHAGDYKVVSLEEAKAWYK
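Giardia FBPA (40 nM reagent) was preincubated 10 min at RT with compound (up to 57.5 uM final), then substrate plus GAPDH/TPI/NAD/arsenate coupling system with diaphorase/resazurin was added; resorufin fluorescence (525/598 nm) was read after 20 min.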
CHX counter: counter-screen hit for Shiga toxin inhibitors, cycloheximide; cell reporter, cycloheximide protein synthesis inhibition counterscreen; max response, %; 300,000 tested, 12% active; AID 2314; in the data active means max response mostly above about 13%, no sharp cut-off; inactive means mostly below about 14%; further: read at 38.3 µM for the half of the compounds with a filed dose; 0% is about no effect
Starred values were filed as active, the others as inactive; [ ] = dose if it differs, or a comment. Unless noted, the call rests on the fitted dose curve; in most records, active means well fitted curve in the direction sought with a large enough effect; inconclusive means small, poorly fitted or top-dose-only effect, or another doubt; inactive means no such curve, though single readings can be large; an effect the other way counts as inactive or inconclusive.

What do the screens show for `COCCN(C(=O)COC(=O)c1cccs1)c1c(N)n(Cc2ccccc2)c(=O)[nH]c1=O`?
Shiga toxin inh: 1.0; Pf growth 48h: -5.6%; NS1 inh: 9.8%; Pf growth 96h: 23.2%; CHX counter: -1.1

How did COc1ccc(N(C(=O)Cn2cnc3ccccc32)C(C(=O)NC2CCCCC2)c2ccccc2)cc1 (configuration not stated) do in these assays?
Shiga toxin inh: -7.4; Pf growth 48h: 13.1µM*; NS1 inh: 5.1%; Pf growth 96h: inconclusive; FBPA Giardia inh: 0.5%; CHX counter: -3.8

What do the screens show for `CCOC(=O)[C@@H]1[C@H]2COc3cc(OC)ccc3[C@@H]2N2C(=O)N(c3ccc(F)cc3)C(=O)[C@]12C`?
Shiga toxin inh: -7.2; Pf growth 48h: -8.1%; NS1 inh: 2.9%; Pf growth 96h: inconclusive; FBPA Giardia inh: -0.7%; CHX counter: -1.6

What do the screens show for `Cc1cc(NC(=O)c2coc(=O)c(Br)c2)ccc1C(C)C`?
Shiga toxin inh: 108.3*; Pf growth 48h: inconclusive; NS1 inh: -6.7%; Pf growth 96h: inconclusive; FBPA Giardia inh: -13.4%; CHX counter: 95.4*

Results for N/C(=N\OC(=O)/C=C/c1ccccc1)c1ccccc1 ?
Shiga toxin inh: 91.7*; NS1 inh: -184.1%; Pf growth 96h: 4.5%; FBPA Giardia inh: -1.4%; CHX counter: 34.9*

Results for CCc1ccc(/C=N/NC(=O)c2ccccn2)cc1 ?
Shiga toxin inh: -4.4; Pf growth 48h: 0.0%; NS1 inh: -8.4%; Pf growth 96h: -29.0%; FBPA Giardia inh: -20.6%; CHX counter: 11.7

How did CCC(=O)NCCc1nc2cc(NC(=O)COc3ccccc3)ccc2n1C do in these assays?
Shiga toxin inh: 78.0*; Pf growth 48h: 86.8%; NS1 inh: 7.1%; Pf growth 96h: -19.2%; FBPA Giardia inh: -9.3%; CHX counter: 29.2*

Results for O=S(=O)(Cc1cc(-c2ccccc2)no1)c1ccccc1 ?
Shiga toxin inh: 65.3*; Pf growth 48h: 54.5%; NS1 inh: -1.8%; Pf growth 96h: 72.2%; FBPA Giardia inh: -0.9%; CHX counter: 33.8*

What do the screens show for `CCOC(=O)c1ccc(NC(=O)NCCc2ccccc2OC)cc1`?
Shiga toxin inh: 32.7; Pf growth 48h: inconclusive; NS1 inh: -10.0%; Pf growth 96h: inconclusive; FBPA Giardia inh: -3.8%; CHX counter: 10.8

What do the screens show for `FC(F)(F)c1ccc(-c2nnc(-c3cccnc3)o2)cc1`?
Shiga toxin inh: -6.1; Pf growth 48h: 45.8%; NS1 inh: -13.8%; Pf growth 96h: 4.1%; FBPA Giardia inh: 0.5%; CHX counter: -2.5

How did Cc1cccc(C(=O)NNC(=O)c2ccc(NS(=O)(=O)c3cccs3)cc2)c1C do in these assays?
Pf growth 48h: 18.1%; Pf growth 96h: 6.6%

How did Cc1ccc(N2C(=O)CC(SCC(=O)Nc3ccc(S(N)(=O)=O)cc3)C2=O)cc1 (configuration not stated) do in these assays?
Shiga toxin inh: 154.4*; Pf growth 48h: 147.6%; Pf growth 96h: 298.2%; FBPA Giardia inh: 10.4%; CHX counter: 63.7*

Results for CN(c1ccc(C(=O)Nc2ccc3c(c2)OCO3)cc1)S(C)(=O)=O ?
Shiga toxin inh: 61.8*; Pf growth 48h: 65.6%; NS1 inh: 3.8%; Pf growth 96h: 99.5%; FBPA Giardia inh: -14.8%; CHX counter: 33.2*

How did COc1ccc(Cl)cc1NC(=O)CN(C)C(=O)CSc1ccc2c(c1)OCCO2 do in these assays?
Pf growth 48h: inconclusive; Pf growth 96h: 36.5%

What do the screens show for `CCOc1ccc(NC(=O)CN(C)C(=O)CCN2C(=O)C3CC=CCC3C2=O)cc1OCC` (configuration not stated)?
Pf growth 48h: -19.0%; Pf growth 96h: inconclusive

How did CCN(CC)c1ccc(/C=N/NC(=O)c2ccco2)cc1 do in these assays?
Shiga toxin inh: 52.5*; Pf growth 48h: 10.9%; NS1 inh: -24.6%; Pf growth 96h: inconclusive; FBPA Giardia inh: 6.5%; CHX counter: 49.2*

How did COc1ccc(Cn2c(=O)c3[nH]cnc3n(-c3ccc(C)cc3)c2=O)cc1 do in these assays?
Shiga toxin inh: -7.0; Pf growth 48h: inconclusive; NS1 inh: 0.9%; Pf growth 96h: 2.33µM*; FBPA Giardia inh: -7.6%; CHX counter: 5.6

Results for C=C(C)COc1ccc(-c2n[nH]c(C)c2-c2ccc(Br)cc2)c(O)c1 ?
Shiga toxin inh: -4.0; Pf growth 48h: inconclusive; NS1 inh: -75.6%; Pf growth 96h: inconclusive; FBPA Giardia inh: -8.3%; CHX counter: -2.4
